From PubChem BioAssay
S2 tox: Viability Counterscreen for Primary qHTS for Inhibitors of ATXN expression; S2 cells (HEK-293 line with an ATXN2-luciferase reporter) viability, CellTiter-Fluor protease fluorescence, 24 h; Potency, µM (highest dose often 56.7 µM), actives largely listed as cytotoxic; 0.49% of 400,000 active; AID 651635, 2014; also: potency is read from the fitted curve at half-maximal effect; nearly all actives have a fitted effect of over 40% in size
USP1-UAF1 inh: Inhibitors of USP1/UAF1: Primary Screen; AID 743255, 2014; Ubiquitin carboxyl-terminal hydrolase 1 (Homo sapiens), O94782; recombinant USP1/UAF1, Ub-Rhodamine cleavage fluorescence; Potency, µM (top dose mostly 57.1 µM), for the others: at the highest dose activity change, negative = inhibition, hits mostly inhibitors; 0.23% of 390,000 active; also: potency is read from the fitted curve at half-maximal effect; % is scaled to controls: 0 for no effect and ±100 for the full control effect; nearly all actives have a fitted effect of over 60% in size
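High-throughput fluorogenic screen: 1nM USP1/UAF1 complex, Ub-Rho substrate 150nM final, 50mM HEPES pH 7.8 with 0.5mM EDTA, 0.1 mg/ml BSA, 1mM TCEP and 0.01% Tween-20.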
IL-1B inflam inh: qHTS for Inhibitors of Inflammasome Signaling: IL-1-beta AlphaLISA Primary Screen. THP-1 LPS/ATP IL-1B secretion, AlphaLISA, 16 h; stronger effect = lower value. 4.7% of 360,000 active. activity change, % at 57.5 µM; in the data active = activity change below about -50%; inconclusive = mostly about -30% to -49%; also: % is scaled to controls: 0 for no effect and ±100 for the full control effect
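Secreted IL-1B measured by AlphaLISA bead assay after 16 h compound exposure of THP-1 cells; compounds (final up to 57.5 uM) added 1 h before LPS (250 ng/mL) and ATP (1.25 mM) stimulation; lower signal means less secretion.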
USP2a inh: qHTS Assay for Inhibitors of Ubiquitin-specific Protease USP2a Using CHOP2 as the Reporter. Ubiquitin carboxyl-terminal hydrolase 2 (Homo sapiens), O75604. AID 463254, 2010. 0.01% of 330,000 active. Potency, µM (series often up to 38.3 µM), for inactives: top-dose activity change, negative = inhibition, usual class: inhibitors. USP2 core, Ub-CHOP2 coupled fluorogenic reporter, 485/531;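 also: potency is read from the fitted curve at half-maximal effect; plate controls were DMSO wells for no effect and full inhibition by NEM control for full effect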
Target sequence (O75604 whole entry, looked up): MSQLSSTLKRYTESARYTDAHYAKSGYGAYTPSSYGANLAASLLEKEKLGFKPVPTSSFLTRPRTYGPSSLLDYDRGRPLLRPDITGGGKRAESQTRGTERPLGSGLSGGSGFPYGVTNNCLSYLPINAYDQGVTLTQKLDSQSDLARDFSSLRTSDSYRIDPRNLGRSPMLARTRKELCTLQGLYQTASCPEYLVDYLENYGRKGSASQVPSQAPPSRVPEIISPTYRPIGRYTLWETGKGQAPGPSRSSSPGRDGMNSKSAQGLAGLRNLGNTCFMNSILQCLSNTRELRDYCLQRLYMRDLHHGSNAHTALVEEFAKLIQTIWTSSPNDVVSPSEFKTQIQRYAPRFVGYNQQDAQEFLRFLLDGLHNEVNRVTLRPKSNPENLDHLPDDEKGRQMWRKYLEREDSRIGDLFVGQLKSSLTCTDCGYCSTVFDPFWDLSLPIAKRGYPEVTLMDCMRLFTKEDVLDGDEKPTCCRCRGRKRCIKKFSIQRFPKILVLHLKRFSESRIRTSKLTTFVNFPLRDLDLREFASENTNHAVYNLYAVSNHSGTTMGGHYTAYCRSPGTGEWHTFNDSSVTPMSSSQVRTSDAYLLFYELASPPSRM
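USP2 core (10nM final) preincubated 30min RT with compound in 20mM Tris-HCl pH 8.0, 2mM CaCl2, 2mM beta-mercaptoethanol, 0.05% CHAPS; 25nM Ub-CHOP2 plus 25nM reporter substrate added, fluorescence (Ex485/Em531) read after 60min.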
ATXN2 expr inh: Primary qHTS for Inhibitors of ATXN expression; HEK-293 ATXN2-luciferase reporter, luminescence, 24 h; Potency, µM (top dose mostly 57 µM), for inactives: at the top dose activity change, negative = inhibition, most hits filed as inhibitors; 0.72% of 360,000 active; also: potency is read from the fitted curve at half-maximal effect; % is scaled to controls: 0 for no effect and ±100 for the full control effect; nearly all actives have a fitted effect of over 55% in size
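qHTS (up to 57 uM final) was run with 24 h compound exposure of reporter cells at 37 °C. Each well was multiplexed: SteadyGlo luminescence measured ATXN2-luciferase expression after a fluorogenic Gly-Phe-AFC viability readout (25 uM final).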
An asterisk follows results filed as active; i = inactive; ? = inconclusive; . = not tested or not shown; [ ] = dose if it differs, or a comment. The list is not random: actives were taken first. Their share in the collection is about 4.8%. Unless noted, calls follow the shape of the dose curve; as a rule, active = well fitted curve in the direction sought with a large enough effect; inconclusive = small, poorly fitted or top-dose-only effect, or another doubt; inactive = no such curve, though single readings can be large; an effect the other way counts as inactive or inconclusive.

SMILES	S2 tox	USP1-UAF1 inh	IL-1B inflam inh	USP2a inh	ATXN2 expr inh
Cc1nc2ccccc2c(N)c1C(=O)/C=C/c1ccccc1	?	-7.9%	-100.3*	0.8%	?
Cc1ccc(C#N)c(SCCN2CCCCC2)n1	i	-4.5%	-9.6	0.9%	-7.5%
CC1(C)CCCN(C(=O)c2ccc3c(c2NCCO)C(=O)c2ccccc2C3=O)C1	.	-25.0%	-64.7*	-1.2%	-16.5%
Cc1cccc(C)c1NC(=O)C(Cl)=C(Cl)Cl	i	-13.5%	-58.8*	2.8%	-24.4%[11.3 µM]
CCCC(=O)N(Cc1cc(=O)[nH]c2ccccc12)c1ccc(C)cc1C	i	-4.1%	34.4	-1.8%	.
COc1ccc(-n2nnnc2C(c2cccc(OC)c2OC)N2CCN(C/C=C/c3ccccc3)CC2)cc1 (stereo not drawn)	?	.	?	.	-20.1%
CCN(CC)S(=O)(=O)c1ccc2c(c1)N(CC(=O)Nc1ccc(C)cc1C)C(=O)C1CCCN21 (stereo not drawn)	.	-11.9%	.	.	.
Cc1onc(-c2ccccc2)c1-c1ccnc(N)n1	i	-5.8%	-18.1	-0.4%	-12.2%
COc1ccnc(CSC(N)=Nc2ccc(F)cc2)c1	i	-7.3%	-98.5*	4.5%	6.4%
Cc1cc(/C=C(\C#N)C(=O)NCc2ccccc2)c(C)[nH]1	i	-24.1%	-18.6	.	.
COc1ccc(/C=N/Nc2cc(C)nc(-n3nc(C)cc3C)n2)c(OC)c1	?	-11.7%	-103.5*	2.2%	15.8µM*
CC(=O)c1cccc(NC(=S)NCCc2ccc(Cl)cc2)c1	i	-7.6%	-92.3*	-2.8%	-4.6%
COc1ccccc1C(=O)NC(=O)COC(=O)CN1C(=O)NC(C)(C)C1=O	i	-15.1%	-0.5	0.1%	8.4%
NC(=O)C1CCN(C(=O)c2ccc(NS(=O)(=O)c3ccc(Br)s3)cc2)CC1	i	4.3%	0.2	0.5%	-11.2%
CC(=O)N1CCN(CC(=O)Nc2ccc(C)c(S(=O)(=O)N(C)C)c2)CC1	i	-13.9%	-12.6	1.3%	-11.8%
O=C(CNc1ccc(F)cc1)N/N=C/c1c(O)ccc2ccccc12	?	?	177.0	6.3%	4.47µM*
COc1ccc(C(=O)NC2CCCCC2)cc1OC1CCN(C(C)C)CC1	i	-19.6%	-12.5	1.0%	4.5%
O=S(=O)(/C=C/c1ccccc1)Oc1ccccc1	i	-16.7%	-88.9*	-0.3%	-5.6%
COc1ccc(-c2nc(C(=O)NCCCN3CCOCC3)cc3c2[nH]c2ccccc23)cc1OC	?	-8.6%	-24.0	-12.2%	?
O=C(CN1C(=O)CCC1=O)Nc1nc(-c2ccccn2)cs1	i	-20.1%	-21.6	-0.8%	-17.5%
CCCCCOc1ccc(Br)cc1CSC(=N)N	.	-10.5%	-96.9*	5.1%	.
COc1ccc(C(CNC(=O)CSc2ccccc2F)N2CCOCC2)cc1 (stereo not drawn)	i	3.0%	-3.2	-1.4%	-0.8%
COc1ccccc1C(CNC(=O)c1ccc(-c2ccccc2Cl)o1)N1CCCC1 (stereo not drawn)	i	-5.3%	-56.5*	-5.5%	?
CCc1ccc2[nH]c(=O)c(CN(CCN3CCCC3)C(=O)NC3CCCCC3)cc2c1	i	-18.1%	-56.2*	-1.6%	1.7%
CCCCC(=O)NC(c1ccc(N(CC)CC)cc1)c1ccc2cccnc2c1O (stereo not drawn)	i	-20.8%	136.0	0.2%	2.82µM*
CCOc1ccc(Nc2ccnc3cc(Cl)ccc23)cc1	i	-13.5%	-24.7	-0.3%	-28.6%
COc1ccc(Br)cc1C(C[N+](=O)[O-])c1c(N)n(C)c(=O)n(C)c1=O (stereo not drawn)	.	4.1%	-83.3*	-11.7%	.
